Screening results: PubChem, National Center for Advancing Translational Sciences (NCATS)
p53 reactivator = qHTS assay for re-activators of p53 using a Luc reporter. H1299 p53-A138V BP100-luciferase reporter, luminescence, 24 h. AID 504706, 2011. 320,000 tested, 0.063% active. Potency, µM (highest dose often 92.2 µM), without a hit: at the highest dose activity change, positive = activation, usual class: activators; active = well fitted activation curve with a large enough effect; inconclusive = small, poorly fitted or top-dose-only effect; inactive = no such curve, though single readings can be large or run the other way; note: potency is the fitted concentration of half-maximal effect; % of control where 0% means no effect; nearly all actives have a fitted effect of over 45% in size
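H1299 (p53-null), stable ts p53-A138V + BP100-Luc; 1000 cells/well, Opti-MEM/10% FBS; cpd 4 pt, 1:5; 24 h, 37 deg C, 5% CO2; detection reagent 10 min RT; luminescence.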
TRPV1 PAM = HTS Assay for Compounds that Act as Potentiators of the Vanilloid Receptor 1; 320,000 tested, 0.02% active; potentiation, % at 8.33 µM; Transient receptor potential cation channel subfamily V member 1 (Homo sapiens), Q8NER1; TRPV1-expressing cells, Fluo-8 calcium influx, capsaicin EC20 potentiation; in the data active = potentiation above about 80%; inconclusive = between about 30% and that limit; note: 0% is about no effect
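Fluo-8 calcium influx in TRPV1-expressing cells, kinetic read (ex 480/em 520 nm). Compound added and read 3 min for agonist activity, followed by capsaicin at EC20 final and 2 min further read for enhancement.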
ClpP mod = qHTS Assay for Activators of ClpP. AID 651965, 2013. ATP-dependent Clp protease proteolytic subunit (Bacillus subtilis (strain 168)), P80244. purified B. subtilis ClpP, FRET peptide cleavage, 20 min. Potency, µM (highest dose often 57.5 µM), for inactives: at the highest dose activity change, negative = active. 340,000 tested, 1.9% active; active = well fitted falling curve with a large enough effect; inconclusive = small, poorly fitted or top-dose-only effect; inactive = no such curve, though single readings can be large or run the other way; note: potency is the fitted concentration of half-maximal effect; the source files actives as falling curves though it sought activators and does not explain the sign; nearly all actives have a fitted effect of over 65% in size
Target sequence (P80244 whole entry, looked up): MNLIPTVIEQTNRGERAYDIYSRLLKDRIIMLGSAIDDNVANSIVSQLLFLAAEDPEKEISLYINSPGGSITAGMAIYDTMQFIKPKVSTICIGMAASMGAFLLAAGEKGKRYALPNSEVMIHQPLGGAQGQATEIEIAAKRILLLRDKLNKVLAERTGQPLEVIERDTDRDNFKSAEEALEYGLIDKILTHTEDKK
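Purified B. subtilis ClpP, 10 microg/mL final in Tris/HCl pH8 with KCl, BSA, glycerol and Tween-20, cleaved an Abz/nitrotyrosine-quenched decapeptide. Fluorescence (ex 320, em 430) was read at 0 and 20 min at room temperature. Delta was normalized to 5.8 microM ADEP and DMSO/no-enzyme controls.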
hERG WT inh = qHTS for Inhibitors of KCHN2 3.1: Wildtype qHTS | Voltage-gated inwardly rectifying potassium channel KCNH2 (Homo sapiens), Q12809 | U2OS, BacMam KCNH2, thallium flux FluxOr; hits give low values | activity change, % at 1.84 µM | 340,000 tested, 0.37% active;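 active = maximum activity change below -70%; inconclusive = maximum activity change between -70% and -50%; inactive = maximum activity change above -50%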; note: % is set by controls: 0 for no effect and ±100 for the full control effect
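U2OS cells transduced with wild-type KCNH2 virus are loaded with FluxOr dye for 45 min, and thallium flux is measured in kinetic reads before and after stimulation buffer. Rate constants are normalized to DMSO controls.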
TRPV1 ag = HTS Assay for Compounds that Act as Agonists of the Vanilloid Receptor 1 | activation, % at 8.33 µM | AID 540275, 2011 | Transient receptor potential cation channel subfamily V member 1 (Homo sapiens), Q8NER1 | 320,000 tested, 0.19% active | TRPV1-expressing cells, Fluo-8 calcium influx, agonist mode; in the data active = activation above about 80%; inconclusive = between about 30% and that limit; note: 0% is about no effect
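Cells expressing TRPV1 were dye-loaded with Fluo-8 and read kinetically: 10 s baseline, 3 min after compound (agonist portion), then 2 min after EC20 capsaicin (allosteric enhancer portion). Calcium-bound dye fluorescence at 480/520 nm.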
KCNH2 3.1 block = qHTS for Inhibitors of KCHN2 3.1: Mutant qHTS | Potassium voltage-gated channel subfamily H member 2, brain isoform KCNH2 3.1 (human) | U2OS KCNH2 3.1, thallium flux FluxOr; hits give low values | activity change, % (tested at about 1.8 µM) | 340,000 tested, 0.95% active | AID 720553, 2013;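 active = maximum activity change below -70%; inconclusive = maximum activity change from -70% to -50%; inactive = maximum activity change above -50%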;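 note: thallium influx rate constant from kinetic fluorescence after stimulation buffer; % is set by controls: 0 for no effect and ±100 for the full control effect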
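Channel expression came from 3.1 mutant virus (1.77 x 10^8 /mL) applied to suspended U2OS cells for 4 h. Flux was tracked with FluxOr dye plus Red40 quencher, and kinetic rate constants normalized to controls.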
* marks the source's active call; other numbers are inactive results; ? = inconclusive; . = no result given. Rows were chosen to be rich in hits. Some 2.6% of all compounds tested hit in one or more screens of this group.

SMILES	p53 reactivator	TRPV1 PAM	ClpP mod	hERG WT inh	TRPV1 ag	KCNH2 3.1 block
COc1ccc(B(O)O)cc1	.	.	-3%	.	.	.
COc1cc2c[n+](C)c3c4ccccc4ccc3c2cc1OC	.	.	8.9µM*	-10	.	8
CCC(=O)N(C)/C=C1\Sc2ccccc2C1=O	14%	?	6%	-102*	0	-10
O=C(CN1CCCC1)Nc1ccccc1Sc1ccc(Cl)cc1	5%	-14	-17%	10	-12	-90*
C(=Nc1ccc(/C=C/c2ccnc3ccccc23)cc1)c1ccc2c(c1)OCO2	.	.	-9%	.	.	.
COc1ccc(Nc2nc(N)nc(CN3CCOCC3)n2)cc1	0%	-16	-1%	7	-2	-14
COc1ccc(-c2onc(C)c2C)cc1S(=O)(=O)Nc1cccc(C#N)c1	.	.	1%	.	.	.
CCOc1ccc(C(=O)Nc2ccc(-c3nc4cc(CC)ccc4o3)cc2)cc1	.	.	-7%	.	.	.
CN1CCN(C(=O)c2ccc(C3SCC(=O)N3Cc3ccco3)cc2)CC1 (configuration not stated)	-11%	7	0%	-1	0	3
COc1ccc(CN2CCN(Cc3cccc(Oc4ccccc4)c3)CC2)c(OC)c1OC	5%	9	0%	?	0	-73*
COc1ccc(/C=C/c2nc3ccccc3c(=O)o2)cc1	-15%	-7	.	-5	-1	1
Cc1ccc(OCC(O)Cn2c(=N)n(Cc3ccccc3)c3ccccc32)cc1 (configuration not stated)	-9%	2	2%	-94*	1	-75*
Cc1nc2nc(SCC(N)=O)[nH]c2cc1Br	-13%	?	16µM*	0	-4	-2
Cc1cc(C)cc(Nc2ccc(C(=O)O)cc2N)c1	?	-19	28µM*	-2	-1	2
Cc1ccc(NC(=O)CN2C(=O)S/C(=C\c3cc(C)n(C)c3C)C2=O)cc1	-2%	13	1%	-1	2	-93*
Cc1cccc(N(Cc2cc3ccccc3[nH]c2=O)S(=O)(=O)c2ccccc2)c1	5%	16	32µM*	0	17	-6
CCc1cccc(C)c1NC(=O)CN1C(=O)c2c(c3ccccc3n2C)C1c1ccc(OC)cc1 (configuration not stated)	.	.	25µM*	.	.	.
Cc1ccc(Cn2c(C)c(C(=O)NCc3ccc4c(c3)OCO4)sc2=O)cc1	.	.	0%	.	.	.
Cc1ccc(S(=O)(=O)NCC2CCC(C(=O)NCCc3ccc(Cl)cc3)CC2)cc1 (configuration not stated)	.	.	1%	.	.	.
COCCn1c(=O)[nH]c2cc(C(=O)NCCN3CCN(c4ccccc4F)CC3)ccc2c1=O	-5%	0	?	5	-2	20
CCOc1ccc(-c2nnc(NC(=O)COc3ccccc3F)o2)cc1	.	.	-17%	-11	.	5
